In all, about 340,000 compounds went through this assay and about 6,900 (2%) were called active. No stated cut-off is given here; in the data, active means inhibition above about 30%; inactive means below that, where a call was filed. Shown is part of a subset that was picked to be rich in actives.

The target in the assay is D(2) dopamine receptor (Homo sapiens) (UniProt P14416). The assay can be described thus: HTS Assay for Allosteric Antagonists of the Human D2 Dopamine Receptor: Primary Screen for Antagonists. Further: 0% is about no effect. The note with it: HEK293 TREx D2 cells, calcium flux, dopamine EC80; at 10 µM; hits give high values. An outline of the steps: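 Antagonism is scored as inhibition of an EC80 dopamine-evoked calcium signal in a force-coupled, tetracycline-inducible HEK293 T-REx D2 line, with compound present 180 s before agonist.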
Sequence of D(2) dopamine receptor (Homo sapiens) (P14416 whole entry, looked up): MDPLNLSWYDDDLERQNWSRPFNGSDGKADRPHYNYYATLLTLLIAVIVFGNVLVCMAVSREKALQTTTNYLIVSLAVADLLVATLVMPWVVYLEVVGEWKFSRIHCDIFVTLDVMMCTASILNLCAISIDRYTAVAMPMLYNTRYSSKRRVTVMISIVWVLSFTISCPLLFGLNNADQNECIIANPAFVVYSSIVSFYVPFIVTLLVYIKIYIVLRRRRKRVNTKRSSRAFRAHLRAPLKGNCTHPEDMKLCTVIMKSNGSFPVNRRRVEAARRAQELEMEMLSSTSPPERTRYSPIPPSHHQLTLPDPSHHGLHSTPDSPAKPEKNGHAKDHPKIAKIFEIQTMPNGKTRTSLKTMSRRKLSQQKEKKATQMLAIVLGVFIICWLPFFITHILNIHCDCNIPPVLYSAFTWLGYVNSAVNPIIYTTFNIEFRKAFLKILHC
On to `Cc1ccc(S(=O)(=O)N2CCOCC2)cc1NC(=O)COC(=O)c1cnccn1`, for which the inhibition was -7.64% (inactive). For `Cc1ccc(C(C)(C)C)c(OCCCCN2CCCC2)c1` the value was 31% (active). Turning to `CCC(=O)c1ccc(OCC(=O)N(CC)CC2COc3ccccc3O2)cc1` (stereo unspecified), the inhibition is -1.9% (inactive). Then `CS(=O)(=O)N(CC(O)Cn1c2ccccc2c2ccccc21)c1cccc2ccccc12` (stereo unspecified), with 31.2% (active); and `COC(=O)CNS(=O)(=O)c1ccc(OC)cc1`, with 6.78% (inactive); and `O=C(Nc1ccc2c(c1)OCO2)C1CC1(Cl)Cl` (stereo unspecified), with 4.68% (inactive).

Turning to `COc1ccc(-c2cc(=O)c3c(O)cc(O[C@@H]4O[C@H](CO[C@@H]5O[C@@H](C)[C@H](O)[C@@H](O)[C@H]5O)[C@@H](O)[C@H](O)[C@H]4O)cc3o2)cc1O`, the inhibition was 3.3% (inactive). With `Cc1nc(N)nc(SCc2ccc([N+](=O)[O-])cc2)c1N`, the inhibition is 12.4% (inactive). Regarding `CCn1c(C)c(C)c2cc(C(=O)N3CCN(c4cccc(C)c4C)CC3)ccc21`, the inhibition is 35.7% (active). For `CCC1(CC)Cc2ccccc2-c2nc3ccccc3c(=O)n21` the value was 5.55% (inactive); for `COc1cc(C(c2c(NC(=O)c3ccco3)sc(C)c2C)N2CCOCC2)cc(OC)c1OC` (stereo unspecified), -0.625% (inactive). For `O=C1c2oc3ccc(Br)cc3c(=O)c2C(c2cccc(F)c2)N1CCO` (stereo unspecified) the value was 24.1% (inactive); for `Cc1ccc(CN2CC(C(=O)N3CCN(S(=O)(=O)c4ccccc4)CC3)CC2=O)cc1` (stereo unspecified), -4.27% (inactive); for `COc1cc(OC)c(N2CC(C(=O)Nc3cc(Cl)ccc3N3CCOCC3)CC2=O)cc1Cl` (stereo unspecified), -13.1% (inactive). As for `O=C(CN1CCN(S(=O)(=O)c2ccc(Cl)s2)CC1)N1CCCCC1`, the inhibition was -11.9% (inactive).

Take `O=C(CCCN1CCc2[nH]c3ccc(F)cc3c2C1)c1ccc(F)cc1`: the inhibition was 92.7% (active). For `CCOCCCNCc1cc(Br)ccc1OCC` the value was 6.96% (inactive); for `CC(C)C(=O)Nc1c2c(nn1-c1ccccc1)CSC2`, 7.83% (inactive). Take `O=C(CCNC(=O)c1ccc(Cl)cc1)NC1CCCc2ccccc21` (stereo unspecified): the inhibition was -3.04% (inactive). For `O=C(COC(=O)CCCN1C(=O)c2cccc3cccc(c23)C1=O)NC1CCS(=O)(=O)C1` (stereo unspecified) the value was 1.37% (inactive). `O=C(O)c1ccccc1C(=O)Nc1ccccc1[N+](=O)[O-]`: the inhibition is 7.04% (inactive). With `CC(=O)c1cc(CN2CCC(C(=O)Nc3cccc(-c4cscn4)c3)CC2)cs1`, the inhibition is 10.7% (inactive). On to `CCn1c(SCC(=O)NCC2CCCO2)nc2ccccc21` (stereo unspecified), for which the inhibition was -20.8% (inactive).

Consider `Cc1ccc2nc(NC(=O)CSc3nc(=O)n(CCCN(C)C)c4c3CCC4)sc2c1`, for which the inhibition is 7.56% (inactive). On to `CC(CCc1ccc(O)cc1)NCc1ccc(Cl)cc1Cl` (stereo unspecified), for which the inhibition is 57% (active). For `COc1cc(C#Cc2ccc3cc(CCCO)oc(=O)c3c2)cc(OC)c1` the value was 7.69% (inactive).

The values are drawn from PubChem BioAssay AID485344 (National Center for Advancing Translational Sciences (NCATS), 2010).
